CR mimetic SO: caloric restriction mimetics inhibiting age-related superoxide in yeast. S. cerevisiae aged cells, superoxide DHE fluorescence; active compounds read low. superoxide response (% of plate mean), % at 10 µM. 0.18% of 330,000 active;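 active = superoxide response under a set limit, about three screen SD below normal, cut at about 65% in these data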;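 also: yeast aged for seven days with compound at 30 °C before DHE staining; 100% = average MFI of all compound-treated wells on the plate with controls excluded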
A3A deaminase: blocks human APOBEC3A ssDNA deamination. inhibition, % at 20 µM. recombinant A3A, FAM/TAMRA ssDNA deamination fluorescence. P31941. 0.41% of 330,000 active. AID 493011;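 active = at least 40% inhibition at 20 µM here, with at most 30% in a related deaminase screen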;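 also: plate controls were A3A with DMSO for no effect and wells lacking A3A enzyme for full effect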
ALR H2O2 inh: human ALR oxidase inhibition via reduced H2O2; P55789; purified ALR, DTT oxidation, H2O2 HRP-luminol luminescence; inhibition, % (concentration not given with the values); 3.8% of 290,000 active;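 active = mean replicate inhibition above about 79%, with every replicate also reaching it, limit read from the data; inconclusive = only one of the two criteria met; inactive = mean below limit and not every replicate reaching it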
APOBEC3G inh: APOBEC3G (human) deaminase inhibition | AID 493012 | Q9HC16 | recombinant A3G, ssDNA deamination FAM/TAMRA fluorescence | 0.28% of 330,000 active | inhibition, % at 20 µM;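 active = inhibition of at least 40% at 20 µM, with no more than 30% in the related APOBEC3A deaminase screen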;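 also: plate controls were DMSO wells with A3G for no effect and wells lacking A3G enzyme for full effect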
M18AAP inhibitor: PfM18AAP enzyme inhibition; recombinant PfM18AAP, H-Glu-NHMec fluorogenic cleavage; inhibition, % at 7.35 µM; 1.2% of 290,000 active; AID 1822;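 active = inhibition above the campaign mean inhibition over all tested compounds plus 3 SD, cut at about 28% in these data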;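 also: 0% = plate median of test compound wells and 100% = 2 mM ZnCl2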
CendR NRP1 mod: modulators of CendR peptide binding to human neuropilin-1; O14786; FAM-RPARPAR peptide binding to NRP-1, fluorescence polarization; inhibition, % at 25 µM; 0.85% of 360,000 active;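 active = inhibition or corrected inhibition above about 18%, plus a signal ratio from 0.5 to 1.5, limit read from the data, passing the limit was not always enough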
APOBEC3A confirm: APOBEC3A (human) deaminase inhibition, confirmed; shares compounds with A3A deaminase; recombinant A3A, ssDNA deaminase UDG fluorescence assay; inhibition, % at 20 µM; 63% of 1,400 active;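 active = inhibition reaching a set limit, 80% of the first screen's cutoff, at 20 µM in any replicate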;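 also: plate controls were DMSO wells with A3A for no effect and wells lacking A3A enzyme for full effect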
UDG ctr A3A: counter-screen for APOBEC3A inhibitors: UDG. shares compounds with A3A deaminase. UDG counterscreen, FAM/TAMRA uracil oligo fluorescence. inhibition, % at 20 µM. 1,000 tested, under 10 active. AID 504714; call rule not given here
Starred values were filed as active, the others as inactive; i = inactive; ? = inconclusive; nt = no result shown. Hits are enriched below; roughly 5.2% of the tested compounds scored in any of these assays.

SMILES	CR mimetic SO	A3A deaminase	ALR H2O2 inh	APOBEC3G inh	M18AAP inhibitor	CendR NRP1 mod	APOBEC3A confirm	UDG ctr A3A
O=C(/C=C/c1ccco1)N1CCN(S(=O)(=O)c2ccccc2)CC1	115	41*	-6	14	nt	-2	29	nt
COc1ccccc1C(=O)NCCC(=O)NCC1CCCO1 (stereo not given)	70	-6	-12	-4	nt	-8	nt	nt
CC(C)N1CC(O)=C(c2ccccc2)C1=N	96	74*	28	-3	5	-1	-1	4
O=C(CSc1nc2sccc2c(=O)[nH]1)N1CCN(c2ccccc2)CC1	102	87*	59	15	6	8	53*	-2
CC(C)(C)C(=O)Nc1cccc(C(=O)Nc2cc(C(=O)O)cc(C(=O)O)c2)c1	96	0	-2	-7	1	1	nt	nt
O=C(CN(Cc1ccco1)C(=O)CNS(=O)(=O)c1ccccc1)NC1CCCCC1	nt	nt	nt	nt	0	-5	nt	nt
CC(=O)Nc1nc2ccccc2n1Cc1ccccc1	125	-1	7	-3	4	1	nt	nt
O=C1CN(C(=O)CSc2nncs2)c2ccccc2N1	112	44*	nt	-3	-17	-11	-5	-3
COCCNc1nc(Nc2ccc(C)cc2C)c2sccc2n1	nt	nt	nt	nt	nt	-8	nt	nt
Nc1ccc2nc(CCCCCCc3nc4ccc(N)cc4[nH]3)[nH]c2c1	108	2	57	5	3	-6	nt	nt
COCCNC(=O)/C(C#N)=C/c1ccc(N2CCOCC2)o1	115	1	nt	-2	16	-164	nt	nt
N[C@@H](Cc1ccc(O)cc1)C(=O)Nc1ccc2ccccc2c1	101	-4	2	-10	nt	4	nt	nt
CCOc1ccc(N2C(=O)CC(NCCNc3ccc([N+](=O)[O-])cn3)C2=O)cc1 (stereo not given)	93	0	-2	-2	10	-3	nt	nt
Cn1c(=NC(=O)CS(=O)(=O)c2ccccc2)sc2ccccc21	103	1	nt	-9	nt	-10	nt	nt
COC(=O)C(C(=O)OC)C1CCCCC1NS(=O)(=O)c1ccc(C)cc1 (stereo not given)	nt	nt	nt	nt	nt	2	nt	nt
C=CCN1/C(=C2/SC(=S)N(C)C2=O)Sc2ccccc21	96	96*	-16	23	1	nt	64*	nt
O=[N+]([O-])c1ccc2[nH]c(=S)sc2c1	nt	nt	nt	nt	nt	9	nt	nt
CC1=CC(C)(C)[N+](C)(C)c2ccc(C)cc21	99	45*	2	12	-13	38*	71*	0
O=C(Nc1cccc2ncccc12)c1ccc(Cl)cc1	101	65*	6	20	0	-6	42*	nt
COC(=O)C1=C(C)N(Cc2ccccc2)C(=NCCc2cccnc2)N[C@H]1c1ccc(Br)cc1	89	45*	-2	12	nt	17	54*	2
CCOC(=O)C1CCCN(CC(=O)Nc2cc(C)cc(C)c2)C1 (stereo not given)	90	60*	7	30	-1	3	29	nt
Cc1cc(C(=O)NC2=NCCS2)c2ccccc2n1	92	-2	-4	2	-7	6	nt	nt
O=C(CSc1ccccn1)N1CCc2ccccc21	89	66*	9	6	-4	-1	23	nt
C[n+]1cccc(C(=O)N/N=C/c2ccc3c(c2)OCO3)c1	89	75*	-4	18	2	10	69*	-1
CCCCn1c2c(c(=N)c3c1CCC3)CCC2	99	63*	-5	21	5	6	78*	-1
SMILES	CR mimetic SO	A3A deaminase	ALR H2O2 inh	APOBEC3G inh	M18AAP inhibitor	CendR NRP1 mod	APOBEC3A confirm	UDG ctr A3A
CCCCCCCC[n+]1cccc2c3ccccc3ccc21	121	57*	-2	20	-4	13	75*	4
Cc1[nH]c2ccccc2c1/C=C(\C#N)C(=O)NC(C)c1ccccc1 (stereo not given)	119	41*	-4	9	6	-6	72*	1
O=C(COc1ccccc1Cl)N1CCN(c2ccccn2)CC1	104	42*	0	7	nt	-4	2	nt
C[N+]12CCCCC1C(COC(=O)c1ccc3c(c1)OCO3)CCC2 (stereo not given)	92	58*	1	28	6	1	48*	nt
Nc1nc2c(s1)CC(c1ccccc1)CC2 (stereo not given)	89	-4	58	-5	2	1	nt	nt
Cc1cc(/C=C(\C#N)C(N)=O)c(C)n1-c1ccc(N2CCOCC2)c([N+](=O)[O-])c1	101	0	-2	-4	1	-2	nt	nt
COc1ccc(/C=N/OC(=O)Nc2ccccc2OC)cc1	98	97*	-4	-3	5	-4	-64	6
COc1ccccc1NC1=C(Cl)C(=O)N(c2ccccc2)C1=O	113	1	nt	13	-1	-6	nt	nt
CCN(CC)c1ccc(/C=C/c2ccc3ccc(OC)cc3[n+]2CC)cc1	109	75*	99*	26	-9	-106	84*	0
CC(C)[C@H](NC(=O)c1ccco1)C(=O)OCc1cc(=O)n2c(n1)sc1ccccc12	91	63*	-1	17	3	-2	39*	-2
COc1ccc(N(CC(=O)N2CCCCCC2)S(=O)(=O)c2ccccc2[N+](=O)[O-])c(OC)c1	103	50*	-7	17	4	-8	62*	-2
Clc1ccc(Sc2oc(/C=N/n3cnnc3)cc2Br)cc1	110	43*	-12	25	10	0	72*	-4
O=C1NC(=O)/C(=C/c2ccc(N3CCOCC3)o2)N1	106	30	-8	17	9	-42	nt	nt
CN1CCN(NC(=O)CN2C(=O)/C(=C/c3c(Cl)cccc3Cl)SC2=S)CC1	96	-7	nt	-2	15	6	nt	nt
CCC(=O)c1ccc(OCC(=O)Nc2ccc(S(=O)(=O)Nc3cc(C)nc(C)n3)cc2)cc1	88	3	0	-7	nt	-13	nt	nt
NNc1nc2sc3c(c2c(=O)n1Cc1ccccc1)CCC3	97	3	47	3	-11	-22	nt	nt
COc1cc2c(cc1OC)C[N+](C)(C)CC2	108	45*	-7	11	-5	-4	75*	-4
COc1ccccc1N1CCN(CC(=O)N2N=CCC2c2ccccc2)CC1 (stereo not given)	82	1	22	-5	-3	-4	nt	nt
CCn1c(CC(=O)Nc2ccc(C)c(Cl)c2)nnc1SCc1ccc(Cl)c(Cl)c1	120	-4	-5	-1	10	-2	nt	nt

Compound activity: PubChem, several laboratories
